36 compounds from PubChem BioAssay (Tox21) can be followed below.

Inconclusive results are not listed. Entries that show only a call come without a potency. Calls of active or inactive are those of the source. Unless noted, the call rests on the fitted dose curve; in most records, active means well fitted cell-killing curve with a large enough effect in the repeat runs; inconclusive means weak or mixed curves, or effect the other way; inactive means no such curve, though single readings can be large or run the other way.

Vitamin D3 receptor (Homo sapiens), sequence (P11473 whole entry, looked up): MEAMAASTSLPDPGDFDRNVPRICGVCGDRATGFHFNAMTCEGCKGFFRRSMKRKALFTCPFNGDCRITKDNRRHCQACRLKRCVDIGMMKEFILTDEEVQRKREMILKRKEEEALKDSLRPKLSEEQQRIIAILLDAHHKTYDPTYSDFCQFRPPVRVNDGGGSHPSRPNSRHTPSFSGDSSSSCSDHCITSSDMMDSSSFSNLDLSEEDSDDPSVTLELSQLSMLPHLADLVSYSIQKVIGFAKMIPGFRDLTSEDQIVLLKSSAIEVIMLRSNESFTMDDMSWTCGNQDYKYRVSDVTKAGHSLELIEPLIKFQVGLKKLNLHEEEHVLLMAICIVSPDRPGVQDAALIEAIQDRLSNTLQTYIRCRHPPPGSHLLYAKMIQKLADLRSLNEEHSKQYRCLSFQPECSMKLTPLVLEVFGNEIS

One assay has as its target Vitamin D3 receptor (Homo sapiens) (UniProt P11473). Nature of the assay: qHTS assay to identify small molecule antagonists of the vitamin D receptor (VDR) signaling pathway (AID 743223; active means well fitted inhibition curve with a large enough effect in the signal ratio in the repeat runs, not every such curve was filed as active; the % refers to the signal ratio). The following applies: VDR-UAS-bla HEK293T, beta-lactamase FRET ratio, 16 h; series mostly up to 61 µM. In short, it runs like this: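 Reporter line VDR-bla; stimulus 1alpha,25-(OH)2 vitamin D3, 3 nM final; compound co-addition, 16 h 37C/5% CO2; LiveBLAzer B/G substrate 2 h RT; fluorescence intensity.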
A general note: qHTS replaces the single test concentration by a dilution series.
As to `CCCCOC(=O)c1ccccc1`, the outcome was inactive.
The same measure, in the same setting: the value for `Brc1ccc(-c2ccccc2)cc1` was “inactive”; that for `CCOc1cc([N+](=O)[O-])c(OCC)cc1N1CCOCC1` was “inactive”; that for `O=C(CCNNC(=O)c1ccncc1)NCc1ccccc1` was “inactive”.
On the same count and under the same terms, with `COc1ccc(-c2cc(=O)c3c(O)cc(O[C@@H]4O[C@H](CO[C@@H]5O[C@@H](C)[C@H](O)[C@@H](O)[C@H]5O)[C@@H](O)[C@H](O)[C@H]4O)cc3o2)cc1O` the entry was “inactive”; with `Cc1cccc2nccnc12`, “inactive”.
Still for that read-out and setting: with `OC[C@H](Cc1cccc(O)c1)[C@H](CO)Cc1cccc(O)c1` the entry was “inactive”; with `C=C(C)C(=O)OCCN(CC)CC`, “inactive”; with `COCCc1ccc(OCC2CO2)cc1` (stereo not given), “inactive”.
For the compound `COC(=O)c1ccccc1C(=O)c1ccc(OCCN2CCCCC2)cc1`, the outcome was inactive.
Turning to `CC(C)=O`, the result was inactive.
The same measure, in the same setting: with `O=C(O)c1cc(Br)c(O)c(Br)c1` the entry was “inactive”.
As for `CCNC(=O)C1CC(C)CCC1C(C)C` (stereo not given), the result was inactive.
Still for that read-out and setting: with `O=C(O)c1cc(Cl)cc([N+](=O)[O-])c1Cl` the entry was “inactive”; with `CC1=C(C(=O)O)N2C(=O)[C@@H](NC(=O)[C@H](N)c3ccc(O)cc3)[C@H]2SC1`, “inactive”; with `C[C@H](CCC(=O)O)[C@H]1CC[C@H]2[C@@H]3C(=O)C[C@@H]4CC(=O)CC[C@]4(C)[C@H]3CC(=O)[C@]12C`, “inactive”.
On the same count and under the same terms, with `NC(CO)C(=O)NNCc1ccc(O)c(O)c1O` (stereo not given) the entry was “inactive”; with `COC(=O)[C@@H]1[C@H]2C[C@H]3c4[nH]c5ccccc5c4CCN3C[C@@H]2CC[C@@H]1O`, “inactive”; with `CCC(C)NC(N)=O` (stereo not given), “inactive”.
Still for that read-out and setting: with `COc1nccnc1NS(=O)(=O)c1ccc(N)cc1` the entry was “inactive”; with `O=C(NCCN1CCOCC1)c1ccc(Cl)cc1`, “inactive”.
On to `Cc1ccccc1OCC(O)CO` (stereo not given), for which the result was inactive.
The same measure, in the same setting: with `N[C@@H](CCC(=O)N[C@@H](CS)C(=O)NCC(=O)O)C(=O)O` the entry was “inactive”; with `CC(=O)Nc1cccc(C)c1`, “inactive”.
The same measure, in the same setting: the value for `CC(C)OC(=O)CCCCC(=O)OC(C)C` was “inactive”.
Same read-out and setting: the value for `COC(=O)CCc1ccc(OCC(O)CNC(C)C)cc1` (stereo not given) was “inactive”.
Consider `O=C(CCN1CCN(CCO)CC1)N1c2ccccc2Sc2ccc(C(F)(F)F)cc21`, for which the outcome was inactive.
Still for that read-out and setting: with `CCOCCOCCOCC` the entry was “inactive”; with `N[C@@H](CCC(=O)Nc1ccc([N+](=O)[O-])cc1)C(=O)O`, “inactive”; with `Cc1ccc2ccc(Cl)cc2n1`, “inactive”.
In the case of `NNc1nnc(NN)c2ccccc12`, the outcome was inactive.

Test system in the next assay: not listed separately
In words: qHTS assay to identify small molecule agonists of the vitamin D receptor (VDR) signaling pathway - cell viability counter screen (AID 743224). Further: nearly all actives have a fitted effect of over 50% in size. The note with it: VDR-bla HEK293T viability, CellTiter-Glo luminescence, 16 h; series mostly up to 62.6 µM. Put shortly: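 Cells: VDR-bla, 2,000/well, settled 4 h. Treatment: compounds in DMSO, 16 h, 37C/5% CO2. Readout: CellTiter-Glo luminescence after 30 min RT.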
For the compound `O=C1c2ccccc2C(=O)N1CCl`, the Potency entry was “inactive”.
For `CC(=O)CCCCn1c(=O)c2c(ncn2C)n(C)c1=O`, the Potency result is “inactive”.
Turning to `CCCCOC(=O)c1ccccc1`, the Potency result is “inactive”.
Consider `Brc1ccc(-c2ccccc2)cc1`, for which the Potency entry is “inactive”.
On the same count and under the same terms, with `O=C(CCNNC(=O)c1ccncc1)NCc1ccccc1` the entry was “inactive”.
On the same count and under the same terms, with `COc1ccc(-c2cc(=O)c3c(O)cc(O[C@@H]4O[C@H](CO[C@@H]5O[C@@H](C)[C@H](O)[C@@H](O)[C@H]5O)[C@@H](O)[C@H](O)[C@H]4O)cc3o2)cc1O` the entry was “inactive”; with `Cc1cccc2nccnc12`, “inactive”; with `O=C(OCC1(COC(=O)c2cccnc2)CCCC(COC(=O)c2cccnc2)(COC(=O)c2cccnc2)C1O)c1cccnc1`, “inactive”.
Same read-out and setting: the value for `OC[C@H](Cc1cccc(O)c1)[C@H](CO)Cc1cccc(O)c1` was “inactive”; that for `C=C(C)C(=O)OCCN(CC)CC` was “inactive”; that for `COCCc1ccc(OCC2CO2)cc1` (stereo not given) was “inactive”.
With `COC(=O)c1ccccc1C(=O)c1ccc(OCCN2CCCCC2)cc1`, the Potency result is “inactive”.
Same read-out and setting: with `O=C(O)c1cc(Br)c(O)c(Br)c1` the entry was “inactive”; with `CCNC(=O)C1CC(C)CCC1C(C)C` (stereo not given), “inactive”.
Same read-out and setting: the value for `O=C(O)c1cc(Cl)cc([N+](=O)[O-])c1Cl` was “inactive”.
`CC1=C(C(=O)O)N2C(=O)[C@@H](NC(=O)[C@H](N)c3ccc(O)cc3)[C@H]2SC1`: the Potency entry was “inactive”.
Still for that read-out and setting: the value for `C[C@H](CCC(=O)O)[C@H]1CC[C@H]2[C@@H]3C(=O)C[C@@H]4CC(=O)CC[C@]4(C)[C@H]3CC(=O)[C@]12C` was “inactive”.
On the same count and under the same terms, with `NC(CO)C(=O)NNCc1ccc(O)c(O)c1O` (stereo not given) the entry was “inactive”; with `COC(=O)[C@@H]1[C@H]2C[C@H]3c4[nH]c5ccccc5c4CCN3C[C@@H]2CC[C@@H]1O`, “inactive”.
On the same count and under the same terms, the value for `CCC(C)NC(N)=O` (stereo not given) was “inactive”.
Regarding `COc1ccc2nc(SCc3ncc(C)c(OC)c3C)[nH]c2c1`, the Potency result is “inactive”.
Same read-out and setting: the value for `CCCCCOC(=O)CCC` was “inactive”; that for `CC(=O)Nc1cccc(C)c1` was “inactive”; that for `CC(C)OC(=O)CCCCC(=O)OC(C)C` was “inactive”.
For the compound `COC(=O)CCc1ccc(OCC(O)CNC(C)C)cc1` (stereo not given), the Potency entry was “inactive”.
The same measure, in the same setting: with `O=C(CCN1CCN(CCO)CC1)N1c2ccccc2Sc2ccc(C(F)(F)F)cc21` the entry was “inactive”; with `CCOCCOCCOCC`, “inactive”; with `Cc1ccc2ccc(Cl)cc2n1`, “inactive”.
On the same count and under the same terms, the value for `NNc1nnc(NN)c2ccccc12` was “inactive”.

Test system in the next assay: not listed separately
Nature of the assay: qHTS assay to identify small molecule antagonists of the vitamin D receptor (VDR) signaling pathway - cell viability counter screen (AID 743225). Further: nearly all actives have a fitted effect of over 50% in size. The note with it: VDR-bla HEK293T viability, CellTiter-Glo luminescence, 16 h; series mostly up to 61 µM. Put shortly: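 Parallel cytotoxicity test: VDR-UAS-bla HEK 293T, 3 nM (final) 1-alpha,25-dihydroxyvitamin D3 with test compound, 16 h, 37C. Endpoint is CellTiter-Glo luminescence in the same wells.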
In the case of `CC(=O)CCCCn1c(=O)c2c(ncn2C)n(C)c1=O`, the compound was called inactive.
Still for that read-out and setting: with `CCCCOC(=O)c1ccccc1` the entry was “inactive”; with `CCOc1cc([N+](=O)[O-])c(OCC)cc1N1CCOCC1`, “inactive”; with `O=C(CCNNC(=O)c1ccncc1)NCc1ccccc1`, “inactive”.
The same measure, in the same setting: the value for `COc1ccc(-c2cc(=O)c3c(O)cc(O[C@@H]4O[C@H](CO[C@@H]5O[C@@H](C)[C@H](O)[C@@H](O)[C@H]5O)[C@@H](O)[C@H](O)[C@H]4O)cc3o2)cc1O` was “inactive”; that for `Cc1cccc2nccnc12` was “inactive”; that for `O=C(OCC1(COC(=O)c2cccnc2)CCCC(COC(=O)c2cccnc2)(COC(=O)c2cccnc2)C1O)c1cccnc1` was “inactive”.
The same measure, in the same setting: with `OC[C@H](Cc1cccc(O)c1)[C@H](CO)Cc1cccc(O)c1` the entry was “inactive”; with `C=C(C)C(=O)OCCN(CC)CC`, “inactive”; with `COCCc1ccc(OCC2CO2)cc1` (stereo not given), “inactive”.
As for `O=C(O)c1cc(Br)c(O)c(Br)c1`, the compound was classed as inactive.
On the same count and under the same terms, with `CCNC(=O)C1CC(C)CCC1C(C)C` (stereo not given) the entry was “inactive”.
The same measure, in the same setting: the value for `CC1=C(C(=O)O)N2C(=O)[C@@H](NC(=O)[C@H](N)c3ccc(O)cc3)[C@H]2SC1` was “inactive”.
Still for that read-out and setting: the value for `C[C@H](CCC(=O)O)[C@H]1CC[C@H]2[C@@H]3C(=O)C[C@@H]4CC(=O)CC[C@]4(C)[C@H]3CC(=O)[C@]12C` was “inactive”.
Turning to `NC(CO)C(=O)NNCc1ccc(O)c(O)c1O` (stereo not given), the compound was classed as inactive.
Still for that read-out and setting: the value for `COC(=O)[C@@H]1[C@H]2C[C@H]3c4[nH]c5ccccc5c4CCN3C[C@@H]2CC[C@@H]1O` was “inactive”.
Consider `CCC(C)NC(N)=O` (stereo not given), for which the outcome was inactive.
Still for that read-out and setting: the value for `O=C(NCCN1CCOCC1)c1ccc(Cl)cc1` was “inactive”; that for `Cc1ccccc1OCC(O)CO` (stereo not given) was “inactive”.
In the case of `COc1ccc2nc(SCc3ncc(C)c(OC)c3C)[nH]c2c1`, the compound was classed as inactive.
Same read-out and setting: with `CCCCCOC(=O)CCC` the entry was “inactive”.
On the same count and under the same terms, with `CC(=O)Nc1cccc(C)c1` the entry was “inactive”; with `CC(C)OC(=O)CCCCC(=O)OC(C)C`, “inactive”.
Still for that read-out and setting: with `N[C@@H](CCC(=O)Nc1ccc([N+](=O)[O-])cc1)C(=O)O` the entry was “inactive”; with `Cc1ccc2ccc(Cl)cc2n1`, “inactive”.
